Records with an inconclusive call do not appear. Where a call stands in place of a potency, no number is given. Unmarked numbers belong to inactive results. Activity calls are given as the source filed them. The call rests on the fitted dose curve; in most records, active means well fitted inhibition curve with a large enough effect; inconclusive means small, poorly fitted or top-dose-only effect; inactive means flat fitted curve, though single readings scatter.
Legend:
[1] = qHTS profiling for inhibitors of Plasmodium falciparum proliferation (AID 504749); further: nearly all actives have a fitted effect of over 60% in size; conditions: P. falciparum in erythrocytes, SYBR Green DNA, 72 h
Summary of the method: (§1)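 Three-day growth assay of blood-stage parasites in erythrocytes (0.3% parasitemia, 2.5% hematocrit) at 37 C, 5% CO2, quantified by SYBR Green DNA staining after overnight detergent lysis.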

3D7 = assay: as above; conditions: P. falciparum in erythrocytes, SYBR Green DNA, 72 h; series mostly up to 28.7 µM
Summary of the method: as §1

7G8 = assay: as above; conditions: P. falciparum in erythrocytes, SYBR Green DNA, 72 h; series mostly up to 28.7 µM
Summary of the method: as §1

AA1029 = assay: as above; conditions: P. falciparum in erythrocytes, SYBR Green DNA, 72 h; series mostly up to 28.7 µM
Summary of the method: as §1

AS120 = assay: as above; conditions: P. falciparum in erythrocytes, SYBR Green DNA, 72 h; series mostly up to 28.7 µM
Summary of the method: as §1

ATS189 = assay: as above; conditions: P. falciparum in erythrocytes, SYBR Green DNA, 72 h; series mostly up to 28.7 µM
Summary of the method: as §1

ATS95 = assay: as above; conditions: P. falciparum in erythrocytes, SYBR Green DNA, 72 h; series mostly up to 28.7 µM
Summary of the method: as §1

C2A = assay: as above; conditions: P. falciparum in erythrocytes, SYBR Green DNA, 72 h; series mostly up to 28.7 µM
Summary of the method: as §1

CP185 = assay: as above; conditions: P. falciparum in erythrocytes, SYBR Green DNA, 72 h; series mostly up to 28.7 µM
Summary of the method: as §1

CP191 = assay: as above; conditions: P. falciparum in erythrocytes, SYBR Green DNA, 72 h; series mostly up to 28.7 µM
Summary of the method: as §1

CP192 = assay: as above; conditions: P. falciparum in erythrocytes, SYBR Green DNA, 72 h; series mostly up to 28.7 µM
Summary of the method: as §1

[2] = at 12.8 µM (top of the series), parasite line A
[3] = at 12.8 µM (top of the series), parasite line B
[4] = at 28.7 µM (top of the series), parasite line A
[5] = at 28.7 µM (top of the series), parasite line B
Potency means the concentration at half of the fitted maximal effect.

Row | Compound | activity, negative = inhibition [1, 2] [%] | activity, negative = inhibition [1, 3] [%] | Potency (3D7) | Potency (7G8) | Potency (AA1029) | Potency (AS120) | Potency (ATS189) | Potency (ATS95) | Potency (C2A) | Potency (CP185) | outcome (CP191) | outcome (CP192) | activity, negative = inhibition [1, 4] [%] | activity, negative = inhibition [1, 5] [%] | Potency ([1]; parasite line A) | Potency ([1]; parasite line B)
1 | NC(N)=NCCN1CCCCCCC1 | 4.56 | 10.2 | inactive | inactive | inactive | inactive | inactive | inactive | inactive | inactive | inactive | inactive |  |  |  | 
2 | CC(CSC(=O)c1ccccc1)C(=O)N1C[C@@H](Sc2ccccc2)C[C@H]1C(=O)O (stereo not given in full) |  |  | inactive | inactive | inactive | inactive | inactive | inactive | inactive | inactive | inactive | inactive | 13 | 2.24 |  | 
3 | COc1ccc(Cc2cnc(N)nc2N)cc1OC |  |  | 7.08 µM (active) | inactive | inactive | inactive | inactive | inactive | inactive | inactive | inactive | inactive |  |  | 3.55 µM (active) | 8.91 µM (active)
4 | O=C(CCBr)N1CCN(C(=O)CCBr)CC1 |  |  | inactive | inactive | inactive | inactive | inactive | inactive | inactive | inactive | inactive | inactive | 10 | -0.0848 |  | 
5 | FC(F)(F)C(Cl)Br (stereo not given) |  |  | inactive | inactive | inactive | inactive | inactive | inactive | inactive | inactive | inactive | inactive | 6.28 | 10.7 |  | 
6 | CN1CCN(C(=O)C2CCCCC2)CC1 |  |  | inactive | inactive | inactive | inactive | inactive | inactive | inactive | inactive | inactive | inactive | 0.439 | -13.4 |  | 
7 | COc1ccc(O)cc1 |  |  | inactive | inactive | inactive | inactive | inactive | inactive | inactive | inactive | inactive | inactive | -6.25 | -15.4 |  | 
8 | CC1CC(OC(=O)c2ccccc2O)CC(C)(C)C1 (stereo not given) |  |  | inactive | inactive | inactive | inactive | inactive | inactive | inactive | inactive | inactive | inactive | -5.75 | 14.6 |  | 
9 | NS(=O)(=O)c1cc(-c2nn[nH]n2)c(NCc2cccs2)cc1Cl |  |  | inactive | inactive | inactive | inactive | inactive | inactive | inactive | inactive | inactive | inactive | 0.998 | 13.7 |  | 
10 | NNC(=O)CP(=O)(c1ccccc1)c1ccccc1 |  |  | inactive | inactive | inactive | inactive | inactive | inactive | inactive | inactive | inactive | inactive | 8.38 | 6.41 |  | 
11 | C[C@@H](N)C(=O)O |  |  | inactive | inactive | inactive | inactive | inactive | inactive | inactive | inactive | inactive | inactive | 26.2 | 15.6 |  | 
12 | NS(=O)(=O)c1ccc(C(=O)O)cc1 |  |  | inactive | inactive | inactive | inactive | inactive | inactive | inactive | inactive | inactive | inactive | 18.9 | 11.1 |  | 
13 | O=C(O)c1ccccc1C(=O)Nc1ccc(S(=O)(=O)Nc2nccs2)cc1 |  |  | inactive | inactive | inactive | inactive | inactive | inactive | inactive | inactive | inactive | inactive | 16.3 | 12.3 |  | 
14 | CC(C)CCOC(=O)c1ccc(N(C)C)cc1 |  |  | inactive | inactive | inactive | inactive | inactive | inactive | inactive | inactive | inactive | inactive | 18.9 | 14.8 |  | 
15 | CC(C(=O)O)c1ccc2c(c1)Cc1cccnc1O2 (stereo not given) |  |  | inactive | inactive | inactive | inactive | inactive | inactive | inactive | inactive | inactive | inactive | 5.68 | -1.86 |  | 
16 | O=c1[nH]c(=O)c2ccccc2o1 |  |  | inactive | inactive | inactive | inactive | inactive | inactive | inactive | inactive | inactive | inactive | 2.32 | 10.5 |  | 
17 | CC(C)C[C@@H](N)C(=O)O |  |  | inactive | inactive | inactive | inactive | inactive | inactive | inactive | inactive | inactive | inactive | 7.68 | 22.5 |  | 
18 | CCCCCCCCCCCCCCCCN |  |  | inactive | inactive | inactive | inactive | inactive | inactive | inactive | inactive | inactive | inactive | 0.565 | 3.84 |  | 
19 | Cc1ccc(S(=O)(=O)NC(=O)NC2CCCCCCC2)cc1 |  |  | inactive | inactive | inactive | inactive | inactive | inactive | inactive | inactive | inactive | inactive | 11.2 | 10.7 |  | 
20 | Cc1cc(=O)[nH]c(=S)[nH]1 |  |  | inactive | inactive | inactive | inactive | inactive | inactive | inactive | inactive | inactive | inactive | 10.7 | 5.6 |  | 
21 | C=CCNC(N)=S |  |  | inactive | inactive | inactive | inactive | inactive | inactive | inactive | inactive | inactive | inactive | 5.67 | -1.15 |  | 
22 | CCCNC(C)(C)COC(=O)c1ccccc1 |  |  | inactive | inactive | inactive | inactive | inactive | inactive | inactive | inactive | inactive | inactive | -2.07 | 9.96 |  | 

Row | Compound | activity, negative = inhibition [1, 2] [%] | activity, negative = inhibition [1, 3] [%] | Potency (3D7) | Potency (7G8) | Potency (AA1029) | Potency (AS120) | Potency (ATS189) | Potency (ATS95) | Potency (C2A) | Potency (CP185) | outcome (CP191) | outcome (CP192) | activity, negative = inhibition [1, 4] [%] | activity, negative = inhibition [1, 5] [%] | Potency ([1]; parasite line A) | Potency ([1]; parasite line B)
23 | CCc1nnc(NS(=O)(=O)c2ccc(N)cc2)s1 |  |  | inactive | inactive | inactive | inactive | inactive | inactive | inactive | inactive | inactive | inactive | 10.2 | 10.5 |  | 
24 | Cc1c(NC(C)C)c(=O)n(-c2ccccc2)n1C |  |  | inactive | inactive | inactive | inactive | inactive | inactive | inactive | inactive | inactive | inactive | 8.37 | 23.5 |  | 
25 | O=C(Cn1ccnc1[N+](=O)[O-])NCCO |  |  | inactive | inactive | inactive | inactive | inactive | inactive | inactive | inactive | inactive | inactive | 4.18 | -2.11 |  | 
26 | O=C(O)CNC(=O)c1ccccc1I |  |  | inactive | inactive | inactive | inactive | inactive | inactive | inactive | inactive | inactive | inactive | 6.37 | 11.3 |  | 
27 | CCCCC1(COC(=O)CCC(=O)O)C(=O)N(c2ccccc2)N(c2ccccc2)C1=O | 7.36 | 2.05 | inactive | inactive | inactive | inactive | inactive | inactive | inactive | inactive | inactive | inactive |  |  |  | 
28 | COc1cc(C(=O)NCCCCCC(=O)O)cc(OC)c1OC |  |  | inactive | inactive | inactive | inactive | inactive | inactive | inactive | inactive | inactive | inactive | 8.13 | 13.6 |  | 
29 | Cn1c(=O)c2c(ncn2CCO)n(C)c1=O |  |  | inactive | inactive | inactive | inactive | inactive | inactive | inactive | inactive | inactive | inactive | 2.6 | -3.88 |  | 
30 | C=CCSCC1Nc2cc(Cl)c(S(N)(=O)=O)cc2S(=O)(=O)N1 (stereo not given) |  |  | inactive | inactive | inactive | inactive | inactive | inactive | inactive | inactive | inactive | inactive | 8.77 | 13.6 |  | 
31 | O=C(O)c1ccc(OCCCOc2ccc(C(=O)O)cc2)cc1 |  |  | inactive | inactive | inactive | inactive | inactive | inactive | inactive | inactive | inactive | inactive | 0.28 | 9.9 |  | 
32 | CCCCCCCCCCCCCCCCC(C(=O)O)C(O)(CC(=O)O)C(=O)O (stereo not given) |  |  | inactive | inactive | inactive | inactive | inactive | inactive | inactive | inactive | inactive | inactive | 13.1 | 1.49 |  | 
33 | O=C(O)COC(=O)Cc1ccccc1Nc1c(Cl)cccc1Cl | -3.73 | 2.28 | inactive | inactive | inactive | inactive | inactive | inactive | inactive | inactive | inactive | inactive |  |  |  | 
34 | CC(C)CCCC(C)CCCC(C)CCCCC(C)CCCC(C)CCCC(C)C (stereo not given) |  |  | inactive | inactive | inactive | inactive | inactive |  | inactive | inactive | inactive | inactive | -0.284 | 17.5 |  | 
35 | CC[N+](C)(CC)CCOC(=O)C1c2ccccc2Oc2ccccc21 |  |  | inactive | inactive | inactive | inactive | inactive | inactive | inactive | inactive |  | inactive | -12.5 | -20.9 |  | 
36 | NC(=O)c1ccc([N+](=O)[O-])cc1Cl |  |  | inactive | 8.91 µM (active) | inactive | inactive |  | inactive | inactive | inactive |  | inactive | -8.53 | 6.47 |  | 
37 | O=C(O)CCC(=O)O |  |  | inactive | inactive | inactive | inactive | inactive | inactive | inactive | inactive | inactive | inactive | 10.3 | 13.7 |  | 
38 | CC(=O)Nc1ccccc1 |  |  | inactive | inactive | inactive | inactive | inactive |  | inactive | inactive | inactive | inactive | 1.91 | -0.613 |  | 
39 | OCc1ccc(Cl)cc1Cl |  |  | inactive | inactive | inactive | inactive | inactive | inactive | inactive | inactive | inactive | inactive | -3.83 | -17.4 |  | 
40 | CCN(CC)CC1CCCCN1CC(=O)N1c2ccccc2C(=O)Nc2cccnc21 (stereo not given) |  |  | inactive | inactive | inactive | inactive | inactive | inactive | inactive | inactive | inactive | inactive | 6.16 | 1.05 |  | 
41 | CN/C(=C\[N+](=O)[O-])NCCSCc1csc(CN(C)C)n1 | 4.23 | 7.76 | inactive | inactive | inactive | inactive | inactive | inactive | inactive | inactive | inactive | inactive |  |  |  | 
42 | C[N+](C)(C)CC[N+]1(C)Cc2c(Cl)c(Cl)c(Cl)c(Cl)c2C1 |  |  | inactive | inactive | inactive | inactive | inactive | inactive | inactive | inactive | inactive | inactive | 5.09 | 9.42 |  | 
43 | CCCCCCCCCCOc1cc2c(=O)c(C(=O)OCC)c[nH]c2cc1OCC |  |  | 0.0022 µM (active) | 0.0028 µM (active) | 2.5 nM (active) | 2 nM (active) | 1.3 nM (active) | 2.8 nM (active) | 10 nM (active) | 2.2 nM (active) |  | inactive |  |  | 0.0009 µM (active) | 0.0022 µM (active)
